Assay results from PubChem BioAssay AID1159580 (chemical genetic matrix, 2015).
The campaign covered roughly 5,500 compounds. About 2,000 (36%) were called active. Roughly 18% stayed inconclusive and do not appear here. Cut-off read from the data, not from the text of the source: active = normalized growth mostly below about 0.91 (no sharp cut-off); inconclusive = no clear call, values can overlap the other calls; inactive = mostly above about 0.92. The list shows a part of the results.

Assay: chemical genetic growth profiling, strain panel (AID 1159580);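 note: tested at 20 µM; growth read once vehicle control cultures reached saturation at 30 °C; 1 = growth at the plate median or of vehicle wells; lower values mean less growth of the strain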
Settings: growth OD

Measured: normalized growth

CC(Cc1ccc(O)c(O)c1)(NN)C(=O)O (centres undefined)
inactive: S. cerevisiae deletion strains, locus YJR075W, strain HOC1, hits give low values 1.02 | S. cerevisiae deletion strains, locus YKL009W, strain mrt4, hits give low values 0.991 | S. cerevisiae deletion strains, locus YKL068W, hits give low values 0.997 | S. cerevisiae deletion strains, locus YKL085W, strain MDH1 (second series), hits give low values 0.992 | S. cerevisiae deletion strains, locus YKL085W, strain MDH1, hits give low values 0.992 | S. cerevisiae deletion strains, locus YKL160W, strain elf1, hits give low values 1.01 | S. cerevisiae deletion strains, locus YKL190W, strain CNB1, hits give low values 0.991 | S. cerevisiae deletion strains, locus YKR001C, strain vps1, hits give low values 1 | S. cerevisiae deletion strains, locus YKR026C, strain gcn3, hits give low values 0.988 | S. cerevisiae deletion strains, locus YKR091W, strain srl3, hits give low values 1.01 | S. cerevisiae deletion strains, locus YLL001W, strain dnm1, hits give low values 1.01 | S. cerevisiae deletion strains, locus YLL026W, hits give low values 1.01 | S. cerevisiae deletion strains, locus YLL041C, strain sdh2, hits give low values 1.01 | S. cerevisiae deletion strains, locus YLR027C, strain aat2, hits give low values 1.01 | S. cerevisiae deletion strains, locus YLR039C, strain RIC1, hits give low values 1.04 | S. cerevisiae deletion strains, locus YLR058C, strain SHM2, hits give low values 1.01 | S. cerevisiae deletion strains, locus YLR102C, strain apc9, hits give low values 1.02 | S. cerevisiae deletion strains, locus YLR113W, strain HOG1, hits give low values 0.918 | S. cerevisiae deletion strains, locus YLR221C, strain rsa3, hits give low values 1.01 | S. cerevisiae deletion strains, locus YLR258W, strain gsy2, hits give low values 0.999 | S. cerevisiae deletion strains, locus YLR262C, strain YPT6 (second series), hits give low values 0.978 | S. cerevisiae deletion strains, locus YLR262C, strain YPT6, hits give low values 1.03 | S. cerevisiae deletion strains, locus YLR268W, strain sec22, hits give low values 0.996 | S. cerevisiae deletion strains, locus YLR320W, strain mms22, hits give low values 1.02 | S. cerevisiae deletion strains, locus YLR330W, strain CHS5, hits give low values 1 | S. cerevisiae deletion strains, locus YLR342W, strain FKS1 (second series), hits give low values 0.966 | S. cerevisiae deletion strains, locus YLR342W, strain FKS1, hits give low values 0.992 | S. cerevisiae deletion strains, locus YLR357W, strain rsc2, hits give low values 0.973 | S. cerevisiae deletion strains, locus YLR370C, strain arc18, hits give low values 1.01 | S. cerevisiae deletion strains, locus YLR371W, strain rom2, hits give low values 1.01 | S. cerevisiae deletion strains, locus YLR384C, strain iki3, hits give low values 0.976 | S. cerevisiae deletion strains, locus YLR418C, strain cdc73, hits give low values 1.07 | S. cerevisiae deletion strains, locus YML016C, strain PPZ1, hits give low values 0.999 | S. cerevisiae deletion strains, locus YML032C, strain rad52, hits give low values 1.01 | S. cerevisiae deletion strains, locus YML120C, strain ndi1, hits give low values 0.99 | S. cerevisiae deletion strains, locus YML124C, strain tub3, hits give low values 1.01 | S. cerevisiae deletion strains, locus YMR058W, strain fet3, hits give low values 0.987 | S. cerevisiae deletion strains, locus YMR078C, strain ctf18, hits give low values 1.02 | S. cerevisiae deletion strains, locus YMR125W, strain sto1, hits give low values 1 | S. cerevisiae deletion strains, locus YMR129W, hits give low values 0.997 | S. cerevisiae deletion strains, locus YMR205C, strain PFK2, hits give low values 1.04 | S. cerevisiae deletion strains, locus YMR223W, strain ubp8, hits give low values 0.996 | S. cerevisiae deletion strains, locus YMR231W, strain pep5, hits give low values 1.01 | S. cerevisiae deletion strains, locus YMR263W, strain SAP30, hits give low values 0.988 | S. cerevisiae deletion strains, locus YMR307W, strain GAS1, hits give low values 1.05 | S. cerevisiae deletion strains, locus YNL067W, strain RPL9B, hits give low values 0.966 | S. cerevisiae deletion strains, locus YNL071W, strain lat1, hits give low values 0.993 | S. cerevisiae deletion strains, locus YNL183C, strain NPR1, hits give low values 0.912 | S. cerevisiae deletion strains, locus YNL209W, strain ssb2, hits give low values 0.993 | S. cerevisiae deletion strains, locus YNL233W, strain BNI4, hits give low values 0.982 | S. cerevisiae deletion strains, locus YNL248C, strain rpa49, hits give low values 1.01 | S. cerevisiae deletion strains, locus YNL250W, strain rad50, hits give low values 1 | S. cerevisiae deletion strains, locus YNL271C, strain bni1, hits give low values 1.01 | S. cerevisiae deletion strains, locus YNL298W, strain CLA4, hits give low values 1.02 | S. cerevisiae deletion strains, locus YNL307C, strain MCK1, hits give low values 1.02 | S. cerevisiae deletion strains, locus YNL322C, strain KRE1 (second series), hits give low values 1 | S. cerevisiae deletion strains, locus YNL322C, strain KRE1, hits give low values 0.999 | S. cerevisiae deletion strains, locus YNR049C, strain mso1, hits give low values 1.01 | S. cerevisiae deletion strains, locus YNR052C, strain pop2, hits give low values 1.01 | S. cerevisiae deletion strains, locus YOL006C, strain TOP1, hits give low values 0.989 | S. cerevisiae deletion strains, locus YOL012C, strain htz1 0.764 | S. cerevisiae deletion strains, locus YOL147C, strain pex11, hits give low values 1.01 | S. cerevisiae deletion strains, locus YOR001W, strain rrp6, hits give low values 0.987 | S. cerevisiae deletion strains, locus YOR061W, strain CKA2, hits give low values 1 | S. cerevisiae deletion strains, locus YOR069W, strain VPS5, hits give low values 1.03 | S. cerevisiae deletion strains, locus YOR070C, strain gyp1, hits give low values 1 | S. cerevisiae deletion strains, locus YOR080W, strain dia2, hits give low values 1 | S. cerevisiae deletion strains, locus YOR083W, strain WHI5, hits give low values 0.996 | S. cerevisiae deletion strains, locus YOR106W, strain vam3, hits give low values 0.984 | S. cerevisiae deletion strains, locus YOR136W, strain idh2, hits give low values 1.01 | S. cerevisiae deletion strains, locus YOR144C, strain elg1, hits give low values 1 | S. cerevisiae deletion strains, locus YOR184W, strain ser1, hits give low values 1.03 | S. cerevisiae deletion strains, locus YOR231W, strain MKK1, hits give low values 0.955 | S. cerevisiae deletion strains, locus YOR265W, strain rbl2, hits give low values 0.993 | S. cerevisiae deletion strains, locus YOR270C, strain vph1, hits give low values 1.11 | S. cerevisiae deletion strains, locus YOR290C, strain snf2, hits give low values 1 | S. cerevisiae deletion strains, locus YOR316C, strain cot1, hits give low values 1.01 | S. cerevisiae deletion strains, locus YPL051W, strain arl3, hits give low values 0.991 | S. cerevisiae deletion strains, locus YPL055C, strain LGE1, hits give low values 0.926 | S. cerevisiae deletion strains, locus YPL078C, strain atp4, hits give low values 0.991 | S. cerevisiae deletion strains, locus YPL106C, strain sse1, hits give low values 0.918 | S. cerevisiae deletion strains, locus YPL240C, strain hsp82, hits give low values 1 | S. cerevisiae deletion strains, locus YPL256C, strain CLN2, hits give low values 0.968 | S. cerevisiae deletion strains, locus YPR119W, strain clb2, hits give low values 1.01 | S. cerevisiae deletion strains, locus YPR141C, strain kar3, hits give low values 0.999 | S. cerevisiae deletion strains, locus YPR163C, strain tif3, hits give low values 1.01 | S. cerevisiae deletion strains, locus YPR167C, strain met16, hits give low values 1.02 | S. cerevisiae deletion strains, strain wtn01, hits give low values 1.01 | S. cerevisiae strains, strain wild type, hits give low values 0.988
